Where “and” joins values, the source holds several entries; their conditions need not be identical. Equal entries are not always repeated. This is part of a sample that, as a whole, favours compounds with a hit. Of some 83,000 tested, about 20% had one in any assay.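 Note: values are percent growth. 100 is the growth of untreated cells, values between 100 and 0 indicate rising inhibition; between -100 and 0 indicates cell death.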 Values without a mark were called inactive. Calls of active or inactive are those of the source. Rule for the calls: active = growth percent below 10; inactive = the rest.

This assay has as its system MDA-MB-468 breast. Put plainly: NCI-60 one-dose screen, 48 h (100 = growth as untreated, 0 = no growth, -100 = all killed). The following applies: 10 µM unless noted.
Regarding `C=C(Cl)C(=NC(C)(C)C)Nc1ccccc1C`, the growth is 39.2%. The figure for `CCN(CC)CCCC(C)Nc1nc(-c2ccc(OC)cc2)nc2cc(Cl)ccc12` (centres undefined) is 34.8%.

For the compound `O=C1/C(=C/c2ccc(Br)cc2)COc2ccc(O)c(O)c21`, the growth is -51.8% (active).

For `CC(C)(C)[Si](C)(C)OC1[C@@H](COC(=O)NC(=O)CCl)O[C@@H](n2cnc3c(N)ncnc32)[C@H]1O[Si](C)(C)C(C)(C)C` (some centres undefined), the growth was 65%. The figure for `O=C(Nc1cccc2[nH]c(C(F)(F)F)nc12)c1ccc(Br)cc1F` is 11.9%. The figure for `C#CCNCCCN1C(=O)c2ccc3c4c(ccc(c24)C1=O)C(=O)N(CCCNCC#C)C3=O` is -85.6% (active). For the compound `CCN1CCN(CCNc2nccc(-c3c(-c4cccc(OC)c4)nc4occn34)n2)S1(=O)=O`, the growth is 100%. The figure for `CC1(C)OB(O)c2cc(-c3nc4ccc5[nH]ncc5c4c4c3CCCC4)ccc21` is 69.5%; for `COc1cc(C(=O)NNC(=O)c2ccc(NC(=O)CCl)cc2)cc(OC)c1OC` it is 70.3%.

`COc1ccc(C2CC(=O)c3c(O)c(OC)c(OC)c(OC)c3O2)c(O)c1` (centres undefined): the growth is -3.61% (active).

Turning to `Cn1c(-c2nonc2NC(=O)c2ccc(F)cc2)nc2ccccc21`, the growth is 99.5%. The figure for `CCN(CC)C(=O)c1cccnc1` is 109%; for `CCN1CCN(C(=O)[C@]23CCC(C)(C)C[C@H]2C2=CC[C@@H]4[C@@]5(C)CC/C(=N/O)C(C)(C)[C@@H]5CC[C@@]4(C)[C@]2(C)CC3)CC1` it is 47%; for `COc1ccc(C2CC(c3ccc(Nc4ccnc5cc(Cl)ccc45)cc3)=NN2C=O)cc1` (centres undefined) it is 9.91% (active). In the case of `Cc1ccc(S(=O)(=O)NCCNc2nc(Nc3ccc(N4CCN(C)CC4)cc3)nc3ccsc23)cc1`, the growth is 94.1%. The value for `COc1ccc(C2CC(c3ccc(Cl)cc3)=NN2/C=C2\SC(=S)N(NC(=O)Cc3ccccc3Nc3c(Cl)cccc3Cl)C2=O)cc1` (centres undefined) was 75.2%; that for `CN(C)c1ccc(/C=c2\sc3nc4ccccc4n3c2=O)cc1` was 78.4%; that for `CNC(=O)c1cc(Cn2nc(C)c(NC(=O)Nc3ccc(Cl)c(C(F)(F)F)c3)c2C)ccn1` was 97.5%.

In the case of `CCCNNC(=O)c1ccc(-c2ccc(NC(=O)CCCCCCC(=O)N[C@H](C(=O)N3C[C@H](O)C[C@H]3C(=O)N[C@@H](C)c3ccc(-c4scnc4C)cc3)C(C)(C)C)cc2)cc1`, the growth was -10.1% (active).

For the compound `Brc1ccc(-c2cn3ccnc3c(-c3ccc(Br)cc3)n2)cc1`, the growth was 33.2%.

`Cc1ccc(C2=C/C(=C/c3ccc(Br)cc3)C(=O)N2CCc2ccc(S(N)(=O)=O)cc2)cc1`: the growth was 92.7%. The figure for `NS(=O)(=O)c1ccc(N=Nc2ccc(-c3nn4cc(-c5ccccc5)nc4s3)cc2)cc1` is 100%; for `CC1(C)CC[C@]2(CO)CC[C@]3(C)[C@](O)([C@H](O)C[C@@H]4[C@@]5(C)CCCNC(C)(C)[C@@H]5CC[C@]43C)[C@@H]2C1` it is 81.3%. As for `CO[C@H]1C[C@@H]2CC[C@@H](C)[C@@](O)(O2)C(=O)C(=O)N2CCCC[C@H]2C(=O)O[C@H]([C@H](C)C[C@@H]2CC[C@@H](OCCO)[C@H](OC)C2)CC(=O)[C@H](C)/C=C(\C)[C@@H](O)[C@H](OC)C(=O)[C@H](C)C[C@H](C)\C=C/C=C/C=C/1C`, the growth is 26.9%. Regarding `CO[C@@H](C(=O)N1Cc2[nH]nc(NC(=O)c3ccc(N4CCN(C)CC4)cc3)c2C1)c1ccccc1`, the growth is 50.7%. As to `Fc1ccc(C(c2ccc(F)cc2)C(Cl)Cl)cc1`, the growth is 104%.

In the case of `O=[N+]([O-])c1ccccc1/C=N\NC(=S)N/N=C/c1ccccc1[N+](=O)[O-]`, the growth is 30.7%. The figure for `O=C(O)C(O)c1ccccc1` (centres undefined) is 100%; for `COc1ccc(Nc2ncccc2NC(=O)c2cn(Cc3cccc(Oc4ccccc4)c3)nn2)cc1` it is 89.8%; for `CCOC(=O)Nc1ccc2c(c1)/C(=N\NC(N)=S)c1ccccc1-2` it is 55.3% and 75.3%.

Take `O=C(Nc1ccccc1Cl)OCCN1CCOCC1`: the growth is 109%. The value for `Cc1nc2ccccc2c(/C=C/c2ccc(Cl)cc2)c1C(=O)/C=C/c1ccc(F)cc1` was -16.5% (active); that for `O=C1/C(=C/c2ccc3c(c2)OCO3)SC(=S)N1CCc1ccc(O)cc1` was 67.8%; that for `CC(=O)Oc1csc(N(C(C)=O)c2cc(C(=O)O)cc(C(=O)O)c2)n1` was 95.2%.

These data come from PubChem BioAssay (NCI).
